Source: PubChem
This is a sample that favours compounds with a hit; in the whole collection about 6.2% have one here.
AHR act: human AHR activation; P35869; AHR-responsive luciferase reporter cells, luminescence; activation, % at 5 µM; hit rate 2.5% among 320,000; in the data active means activation above about 47%;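 further: 0% = vehicle wells and 100% = reference agonist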
Target sequence (P35869 whole entry, looked up): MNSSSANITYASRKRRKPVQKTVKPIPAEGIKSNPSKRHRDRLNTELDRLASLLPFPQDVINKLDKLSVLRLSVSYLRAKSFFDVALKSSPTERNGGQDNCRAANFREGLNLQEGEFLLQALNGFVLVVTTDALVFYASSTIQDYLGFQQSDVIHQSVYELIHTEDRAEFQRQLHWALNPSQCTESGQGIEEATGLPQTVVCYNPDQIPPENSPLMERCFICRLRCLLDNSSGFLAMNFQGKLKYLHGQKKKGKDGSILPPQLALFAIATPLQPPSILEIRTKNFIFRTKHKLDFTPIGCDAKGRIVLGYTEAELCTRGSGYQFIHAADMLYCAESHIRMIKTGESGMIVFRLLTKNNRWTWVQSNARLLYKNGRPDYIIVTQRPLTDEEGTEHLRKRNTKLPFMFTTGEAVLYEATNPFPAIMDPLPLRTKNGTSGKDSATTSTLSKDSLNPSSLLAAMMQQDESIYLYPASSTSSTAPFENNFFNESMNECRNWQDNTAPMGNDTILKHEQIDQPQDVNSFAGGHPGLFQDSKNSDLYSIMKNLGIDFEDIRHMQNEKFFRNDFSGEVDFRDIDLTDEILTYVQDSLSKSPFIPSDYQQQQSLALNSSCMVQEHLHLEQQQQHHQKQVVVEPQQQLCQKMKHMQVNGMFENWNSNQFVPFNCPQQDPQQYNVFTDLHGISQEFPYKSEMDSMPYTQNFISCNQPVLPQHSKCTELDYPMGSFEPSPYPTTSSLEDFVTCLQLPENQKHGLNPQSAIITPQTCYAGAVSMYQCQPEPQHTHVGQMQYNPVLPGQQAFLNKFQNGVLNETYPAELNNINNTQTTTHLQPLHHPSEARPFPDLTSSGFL
AI-2 QS modul: Vibrio harveyi AI-2 quorum sensing modulation | Vibrio harveyi JMH597 AI-2 luminescence/OD600 ratio, 9 h; stronger effect = lower value; strain lacks LuxN and CqsS sensors; 0 = neutral-control median | activity change, % at 7.5 µM | hit rate 0.4% among 300,000 | AID 2094; in the data active means activity change below about -75%, passing the limit was not always enough;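 further: luminescence divided by OD600 gain over 9 h not by final OD600 alone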
NTR1 ag: agonists of human neurotensin receptor NTR1 | hit rate 0.17% among 330,000 | P30989 | activation, % at 20 µM | NTR1-U2OS beta-arrestin-GFP spot imaging, agonist mode;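 active means activation at or above 40% of the spot to cytoplasm intensity ratio, with at least 20 cells analyzed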;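 further: 0% = DMSO without peptide and 100% = 100 nM NTR1 peptide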
H9c2 protect: myocardial damage modulation in H9c2 cells | protection from H2O2 cell death, % at 20 µM | H9c2 cardiomyocytes, H2O2 injury protection, ATPLite, 2 h | hit rate 0.63% among 360,000;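 active means compounds giving at least 50% protection of heart cells from peroxide-induced death in the single-dose screen, raw or plate-pattern-corrected value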;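 further: 0% = DMSO wells with peroxide and 100% = DMSO wells without peroxide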
GRIN3A LBD mod: modulators (binders) of human NR3A ligand-binding domain. NR3A LBD differential scanning fluorimetry, Tm shift; 0% = protein alone, 100% = glycine-bound protein. Tm shift relative to glycine control, % at 25 µM. hit rate 2.5% among 340,000;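 active means melting temperature shift of at least 10% of the positive control shift, at one fixed dose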
SUMO Mot1 rescue: SUMOylation pathway inhibition by Mot1-301 growth rescue. S. cerevisiae Mot1-301 growth rescue, ATP luminescence, 38.5C; percent above DMSO median, 100 means doubled. growth rescue, % at 18.8 µM. hit rate 1% among 320,000. AID 2716;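 active means every valid replicate shows activation above 250% relative to neutral control wells; inactive means the rest, any valid replicate at or below 250%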;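 further: OY570 slx delta 5 strain wells were the positive control but not used for scaling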
An asterisk follows results filed as active.

Results for O=C(NC1CCCCC1)c1cc(-c2cccc(Cl)c2)on1 ?
AHR act: -12; AI-2 QS modul: 7; NTR1 ag: 1; H9c2 protect: 1; GRIN3A LBD mod: 0; SUMO Mot1 rescue: -1

What do the screens show for `COc1cccc(C(=O)N2CCC2(C)C(=O)O)c1` (centres undefined)?
H9c2 protect: -2

How did S=C(NCC1CCCCC1)Nc1ccc(Oc2ccccc2)cc1 do in these assays?
AHR act: 2; AI-2 QS modul: 6; NTR1 ag: 4; H9c2 protect: -14; GRIN3A LBD mod: 16*; SUMO Mot1 rescue: 37

Results for COc1ccc2oc(C(=O)N(C)CCOc3ccccc3)c(C)c2c1 ?
AHR act: 7; AI-2 QS modul: 16; NTR1 ag: 0; H9c2 protect: -3; GRIN3A LBD mod: 2; SUMO Mot1 rescue: -3

What do the screens show for `CCOC(=O)C1CCCN(C(=O)c2cc(S(=O)(=O)N3CCCCC3)c[nH]2)C1` (centres undefined)?
AHR act: 1; AI-2 QS modul: 14; NTR1 ag: 0; H9c2 protect: -3; GRIN3A LBD mod: -1; SUMO Mot1 rescue: -17

How did COc1ccc(/C(C)=N/OCC(=O)N=Nc2c(O)[nH]c3ccc(Br)cc23)cc1 do in these assays?
AHR act: 4; AI-2 QS modul: 23; NTR1 ag: 19; H9c2 protect: -7; GRIN3A LBD mod: 6; SUMO Mot1 rescue: -14

How did O=C(NC(=S)Nc1cc([N+](=O)[O-])ccc1Cl)c1ccccc1 do in these assays?
AHR act: 71*; AI-2 QS modul: -9; NTR1 ag: 6; H9c2 protect: -16; GRIN3A LBD mod: 2; SUMO Mot1 rescue: -2

How did Cc1c(C(=O)Nc2cccc(C(F)(F)F)c2)oc2ccc(S(=O)(=O)N3CCOCC3)cc12 do in these assays?
AHR act: 1; NTR1 ag: 27; H9c2 protect: -3; GRIN3A LBD mod: 25*; SUMO Mot1 rescue: -21

What do the screens show for `COc1ccc(CN(C)CC(=O)Nc2ccccc2C(=O)NC2CC2)cc1F`?
AHR act: 6; NTR1 ag: 2; H9c2 protect: 3; GRIN3A LBD mod: 0; SUMO Mot1 rescue: 86

How did Cc1ccc(Nc2nc(-c3ccc(O)c(O)c3)cs2)nc1 do in these assays?
AI-2 QS modul: 7; NTR1 ag: 17; GRIN3A LBD mod: 43*

Results for CN(C)C(CNC(=O)CCCN1C(=O)c2cccc3cccc(c23)C1=O)c1ccccc1 (centres undefined) ?
AHR act: -3; AI-2 QS modul: 1; NTR1 ag: -1; H9c2 protect: -8; GRIN3A LBD mod: 0; SUMO Mot1 rescue: 5

How did O=C1CNc2ccc(C(=O)N3CCN(c4ccccn4)CC3)cc2N1 do in these assays?
AHR act: 3; AI-2 QS modul: 43; NTR1 ag: 1; H9c2 protect: 7; GRIN3A LBD mod: 0; SUMO Mot1 rescue: 38

Results for O=C(CSc1ncnc2[nH]ncc12)Nc1nc(-c2ccc(F)c(F)c2)cs1 ?
AHR act: -8; AI-2 QS modul: 6; NTR1 ag: 8; H9c2 protect: 2; GRIN3A LBD mod: 20*; SUMO Mot1 rescue: 14

What do the screens show for `N/C(=N\OC(=O)c1ccccc1Cl)c1ccc(Cl)cc1`?
AHR act: 57*; AI-2 QS modul: 26; NTR1 ag: 3; H9c2 protect: -30; GRIN3A LBD mod: -1; SUMO Mot1 rescue: 1

How did COc1ccc(NC(=S)Nc2ccc(N)c([N+](=O)[O-])c2)cc1 do in these assays?
AHR act: 62*; AI-2 QS modul: 7; NTR1 ag: 0; H9c2 protect: 6; GRIN3A LBD mod: 12*; SUMO Mot1 rescue: -25

Results for CCCCn1c(N)c(N(CC(C)C)C(=O)CC2OC(=O)c3ccccc32)c(=O)[nH]c1=O (centres undefined) ?
AHR act: 3; AI-2 QS modul: 9; NTR1 ag: 0; H9c2 protect: 7; GRIN3A LBD mod: -1; SUMO Mot1 rescue: 25

Results for CC1CCN(S(=O)(=O)c2cc(F)ccc2CN2C(=O)c3cccnc3C2=O)CC1 ?
AHR act: -1; AI-2 QS modul: 8; NTR1 ag: 0; H9c2 protect: -2; GRIN3A LBD mod: 2; SUMO Mot1 rescue: 11

Results for O=C(c1ccc(-c2cccc(C(F)(F)F)c2)o1)N1CCCCCCC1 ?
AHR act: 2; AI-2 QS modul: 21; NTR1 ag: 10; H9c2 protect: -3; GRIN3A LBD mod: -2; SUMO Mot1 rescue: 533*

Results for Oc1c(Br)cc(Br)cc1C=Nc1cccc2ncccc12 ?
AHR act: 36; AI-2 QS modul: 15; NTR1 ag: 0; H9c2 protect: 64*; GRIN3A LBD mod: 1; SUMO Mot1 rescue: 9

How did Cc1ccccc1C(=O)O/N=C(\N)c1cccc([N+](=O)[O-])c1 do in these assays?
AHR act: 94*; AI-2 QS modul: 5; NTR1 ag: 0; H9c2 protect: -14; GRIN3A LBD mod: -7; SUMO Mot1 rescue: 8

How did COc1ccc(CSCC(=O)Nc2ccccc2)cc1[N+](=O)[O-] do in these assays?
AHR act: 0; AI-2 QS modul: 23; NTR1 ag: -1; H9c2 protect: 0; GRIN3A LBD mod: -3; SUMO Mot1 rescue: 392

How did CNC(=O)Cn1nc(C)c2ccccc2c1=O do in these assays?
AHR act: -1; AI-2 QS modul: 3; NTR1 ag: -1; H9c2 protect: 8; GRIN3A LBD mod: -2; SUMO Mot1 rescue: -10

How did CCCCCCCCCCCCCC(=O)NO do in these assays?
H9c2 protect: 78*; GRIN3A LBD mod: 0

Results for CCCCN1C2CCCC1CC(NC(=O)c1cccc(Cl)c1)C2 (centres undefined) ?
AHR act: 1; AI-2 QS modul: 1; NTR1 ag: -1; H9c2 protect: 2; GRIN3A LBD mod: 0; SUMO Mot1 rescue: 4

What do the screens show for `CCOC(=O)C1=C(C)NC(=S)NC1c1ccc(OCC(=O)N2CCCCC2)cc1` (centres undefined)?
AHR act: 0; AI-2 QS modul: 0; NTR1 ag: 0; H9c2 protect: -3; GRIN3A LBD mod: -2; SUMO Mot1 rescue: 9

Results for Cc1onc(-c2c(F)cccc2Cl)c1C(=O)Nc1cccc(S(=O)(=O)N2CCOCC2)c1 ?
AHR act: 1; NTR1 ag: 0; H9c2 protect: 14; GRIN3A LBD mod: 1; SUMO Mot1 rescue: -5

Results for COC(=O)Cn1c(=NC(=O)c2sc3ccccc3c2Cl)sc2cc(S(N)(=O)=O)ccc21 ?
AHR act: 0; AI-2 QS modul: 17; NTR1 ag: 6; H9c2 protect: -10; GRIN3A LBD mod: 13*; SUMO Mot1 rescue: -5

What do the screens show for `CSc1nc(N)nc2c1ncn2CC(=O)N1CCN(c2ccccn2)CC1`?
AHR act: 1; NTR1 ag: -1; H9c2 protect: -6; GRIN3A LBD mod: 1; SUMO Mot1 rescue: -18

Results for CC(C)(C)OC(=O)COc1ccc(/C=N/NC(=O)CN2CCCCC2)cc1 ?
AI-2 QS modul: 1; NTR1 ag: 0; H9c2 protect: 2; GRIN3A LBD mod: -1
